High-throughput results as filed in PubChem.
Hits are enriched below; roughly 3.4% of the tested compounds scored in any of these assays.
MITF primary = MITF inhibitors, primary screen, biochemical, AlphaScreen, human; Microphthalmia-associated transcription factor (Homo sapiens), O75030; AlphaScreen MITF homodimerization, bead proximity signal; inhibition, % at 2.6 µM; 0.91% of 650,000 active; in the data active = inhibition above about 50%;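 note: 0% = vehicle wells with protein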
FBW7 activator = FBW7 E3 ligase activators, primary screen, biochemical, AlphaScreen, human. 0.13% of 650,000 active. AlphaScreen FBW7–phospho-cyclin E peptide binding, activator screen. AID 1259310, 2017. normalized activity (activation), % at 26.1 µM; in the data active = normalized activity above about 1.9%;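 note: purified mutant Fbw7 with reduced substrate affinity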
GPR151 activ = activators of human GPR151, primary screen, cell-based, PathHunter beta-arrestin, luminescence | G-protein coupled receptor 151 (Homo sapiens), Q8TDV0 | PathHunter beta-arrestin GPR151 cells | activation, % at 11.2 µM | 1% of 650,000 active | AID 1508602, 2020; in the data active = activation above about 4.9%;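 note: 0% = median of compound wells and 100% = cells with positive control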
Target sequence (Q8TDV0 whole entry, looked up): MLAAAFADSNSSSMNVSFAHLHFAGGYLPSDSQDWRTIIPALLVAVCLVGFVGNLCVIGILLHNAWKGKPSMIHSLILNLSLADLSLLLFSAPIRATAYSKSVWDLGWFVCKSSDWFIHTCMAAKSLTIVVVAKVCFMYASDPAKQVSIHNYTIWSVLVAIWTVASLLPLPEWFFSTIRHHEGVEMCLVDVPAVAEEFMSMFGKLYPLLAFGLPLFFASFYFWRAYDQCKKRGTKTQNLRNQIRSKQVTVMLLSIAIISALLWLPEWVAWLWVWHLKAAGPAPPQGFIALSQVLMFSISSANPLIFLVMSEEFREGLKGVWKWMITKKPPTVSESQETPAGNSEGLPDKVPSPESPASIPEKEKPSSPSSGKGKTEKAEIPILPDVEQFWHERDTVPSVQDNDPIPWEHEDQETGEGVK
TEAD-YAP inh = TEAD-YAP interaction inhibition, primary screen, TEAD-YAP interaction inhibitor project, luminescence, HEK-TIYL cells; TEAD-Gal4/YAP UAS-luciferase luminescence; inhibition, % at 9.12 µM; 1.4% of 640,000 active; AID 1259422, 2018; in the data active = inhibition above about 32%;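 note: 0% = median of test compound wells and 100% = reference inhibitor wells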
GPR151 conf act = GPR151 activators, triplicate retest, confirmation, cell-based, PathHunter beta-arrestin, luminescence; shares compounds with GPR151 activ; GPR151 PathHunter beta-arrestin cells, 90 min; % of EA-reagent control over plate median; activation, % at 11.2 µM; 6,700 tested, under 10 active;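 active = mean percent activation across replicates above the confirmation screen cutoff of 4.91%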
GPR119 counter = GPR119 activators in beta-arrestin cells, counter-screen for GPR151 activator project, cell-based, PathHunter beta-arrestin, luminescence, triplicate. shares compounds with GPR151 activ. 90 min; 0 = compound-well median, 100 = enzyme-acceptor control. activation, % at 11.2 µM. 0.3% of 6,700 active. AID 1508611, 2020;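 active = mean percent activation in the counterscreen above 29.09%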;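 note: counterscreen on off-target GPR119 to flag nonselective hits from the GPR151 activator screen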
Numbers without * were called inactive; · = no result given.

SMILES | MITF primary | FBW7 activator | GPR151 activ | TEAD-YAP inh | GPR151 conf act | GPR119 counter
CCC(=O)N1CCN=C1SCc1cccc(C)c1 | 1 | 0 | 7.1* | 2 | 1 | 9
S=c1nc2c(n[nH]1)c1ccccc1n2Cc1ccccc1 | 3 | 0 | 1 | -9 | · | ·
CCOC(CNC(=O)c1c[nH]c2ccc(S(=O)(=O)N3CCc4ccccc43)cc2c1=O)OCC | 4 | 0 | 2 | 19 | · | ·
CCc1cc2c(SCC(=O)Nc3sccc3C(N)=O)ncnc2s1 | -1 | 0 | 7.0* | 1 | 0 | -8
O=C(NCCCN1CCCC1=O)c1csc2c1CCCC2 | -4 | 0 | 1 | -6 | · | ·
Cc1cnc(C(=O)NCc2nc(-c3ccncc3)n[nH]2)cn1 | 20 | 1 | -1 | 14 | · | ·
O=C1c2ccccc2C(=O)N1CCOc1ccccc1F | -1 | 0 | -3 | -69 | · | ·
O=C(NS(=O)(=O)c1ccccc1)c1cccc(Br)c1 | 12 | 0 | 5.9* | 1 | 0 | -18
O=C(Nc1ccc(NC(=O)c2cc([N+](=O)[O-])ccc2Cl)cc1)c1cccc(Cl)c1 | 2 | 0 | 1 | 10 | · | ·
O=C(Nc1ccc2c(c1)OCO2)c1cc(-c2ccccc2F)no1 | 12 | 0 | 5.2* | -26 | 0 | 5
Cc1ccc(/C=N/n2c(C)n[nH]c2=S)o1 | -5 | 0 | 6.4* | 4 | 1 | -2
O=C(CC(=O)c1ccccc1O)c1ccc(Br)cc1 | -9 | 0 | 5.4* | -30 | -1 | -8
CCC(C(=O)NCc1cccs1)n1c2ccccc2c2nc(=O)cc(C)n21 (stereo not given) | -4 | 1 | 0 | -3 | · | ·
COc1ccc(/C=C(\C#N)C(=O)Nc2ccccn2)cc1 | 4 | 0 | 5.1* | 2 | 1 | 6
O=C1CSC2(C(=O)N(CN3CCOCC3)c3ccccc32)N1c1ccc(F)cc1 (stereo not given) | 6 | 0 | 2 | 7 | · | ·
COc1ccccc1CN1CCNC(=O)C1CC(=O)NCc1csc(C)n1 (stereo not given) | -3 | 0 | 5.8* | -24 | 0 | -2
CCOC(=O)c1ccc(-n2c(C)nc(=O)c(-c3ccccc3)c2C)cc1 | -3 | 0 | 7.8* | -3 | 0 | 12
CCOc1ccccc1OCCN1CCCCC1 | 39 | 1 | 0 | -5 | · | ·
Clc1ccccc1CN1CCC(N2CCCCC2)CC1 | -4 | 0 | -1 | 6 | · | ·
CC1CCN(C(=O)Cn2c(SCC(=O)N3CCc4ccccc43)nc3ccccc32)CC1 | 5 | 0 | 2 | 2 | · | ·
OCC1CCCN1c1cc(Nc2ccc(N3CCOCC3)cc2)ncn1 (stereo not given) | 10 | 0 | -2 | -7 | · | ·
O=C(NCc1cccc(C(F)(F)F)c1)c1cnc(NC2CCC(O)CC2)s1 (stereo not given) | 3 | 0 | 5.1* | 4 | -1 | 2
COc1ccc(/C=C2/c3ccccc3-c3cc4c(C)cc(C)nc4cc32)cc1OC | 4 | 0 | 5.8* | -9 | 1 | 1
CN(Cc1ccccc1)C(=O)Cn1ncc2ccsc2c1=O | -7 | 0 | 5.6* | -30 | -1 | -22
Cc1cc(NC(=O)c2ccc3c(c2)C(=O)N(c2ccc([N+](=O)[O-])cc2)C3=O)no1 | 7 | 0 | 5.7* | 8 | -1 | 3
SMILES | MITF primary | FBW7 activator | GPR151 activ | TEAD-YAP inh | GPR151 conf act | GPR119 counter
Cc1ccc(Nc2nc(O)c(C3=c4ccccc4=NC3=O)s2)c(C)c1 | 9 | 0 | 0 | -6 | · | ·
Cc1cc2cc(CNC(=O)Nc3ccc(Cl)cc3)ccc2[nH]1 | 3 | 0 | 0 | -30 | · | ·
CC(C)CCN1C(=O)CCc2cc(NC(=O)c3ccc4c(c3)OCO4)ccc21 | 2 | 0 | 5.3* | -15 | -1 | 0
Cc1ccc(C(=O)c2oc3ccc(NC(=O)c4ccco4)cc3c2C)cc1 | 9 | 0 | 7.8* | 15 | 0 | -5
COc1cccc(NC(=O)c2cc3c(=O)n4ccccc4nc3n(CC(C)C)c2=N)c1 | -5 | 0 | 5.0* | -8 | -1 | -7
COc1ccccc1Nc1cc(=O)[nH]c(=O)[nH]1 | 3 | 0 | -1 | 4 | · | ·
O=C(CSCc1ccccc1)N1CCC(Cc2ccccc2)CC1 | 6 | 1 | 6.0* | -43 | 0 | 1
COc1cc(-c2nn3cc(-c4ccccc4)nc3s2)cc(OC)c1OC | 5 | 1 | 0 | -30 | · | ·
CCCCC[C@H](O)/C=C/[C@H]1[C@H](O)CC(=O)[C@@H]1C/C=C\CCCC(=O)NC(CO)CO | -9 | · | -1 | · | · | ·
COc1cccc(NC(=O)c2sc3ncnc(N4CCc5ccccc5C4)c3c2C)c1 | 18 | 0 | -2 | -23 | · | ·
COc1ccc(CCc2nnc(CCC(=O)NCCc3ccccc3F)o2)cc1 | 1 | 0 | 6.5* | -4 | 0 | -4
N#CCCn1cc(CNCc2ccccc2)c(-c2ccc(F)cc2)n1 | 8 | 0 | 0 | 4 | · | ·
CN1CCC(CNS(=O)(=O)CCc2ccccc2)CC1 | 14 | 0 | 5.7* | 2 | -1 | -10
COc1ccc(C2C(=O)N(C3CCCCCC3)CC(=O)N2C2CCCCC2)cc1OC (stereo not given) | -3 | 0 | 2 | -11 | · | ·
CC[n+]1cccc2ccc3cccnc3c21 | 9 | 0 | 0 | 29 | · | ·
CCn1cc(NC(=O)NCc2ccc3[nH]c(C)cc3c2)c2ccccc21 | 6 | 0 | 0 | 4 | · | ·
COc1cccc(-c2nnc3n2N=C(c2cccc([N+](=O)[O-])c2)CS3)c1 | -7 | 0 | 13* | 16 | -1 | -9
Cc1cc(NCc2ccccc2)nc(NCCN2CCOCC2)n1 | -1 | 0 | 6.0* | -4 | 1 | -10
CCOC(=O)C1(CC2CC2)CCN(S(=O)(=O)c2cc(C)sc2C)CC1 | 11 | 0 | 6.3* | 5 | -1 | 1
CCC(Br)C(=O)NCCc1ccc(OC)c(OC)c1 (stereo not given) | 0 | 0 | 5.2* | 4 | -1 | 9
O=C(NNC(=O)C12CC3CC(C1)CC(c1ccccc1)(C3)C2)c1ccncc1 | -2 | 0 | 6.0* | 2 | 0 | 0
